The campaign covered roughly 310,000 compounds. About 14,000 (4.5%) showed an effect of 50% or more. Effects have a minus sign here. Shown is part of a subset that was picked to be rich in strong results.
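Further: peak tail current of the secondary pulse compared with the same well before compound.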

For the experiment, the target named is human ether-à-go-go-related gene (hERG) potassium channel (human, UniProt Q12809). Kind of experiment: primary screen, population patch clamp on CHO cells stably expressing hERG; higher = less effect of the substance.
Sequence of human ether-à-go-go-related gene (hERG) potassium channel (Q12809 whole entry, looked up): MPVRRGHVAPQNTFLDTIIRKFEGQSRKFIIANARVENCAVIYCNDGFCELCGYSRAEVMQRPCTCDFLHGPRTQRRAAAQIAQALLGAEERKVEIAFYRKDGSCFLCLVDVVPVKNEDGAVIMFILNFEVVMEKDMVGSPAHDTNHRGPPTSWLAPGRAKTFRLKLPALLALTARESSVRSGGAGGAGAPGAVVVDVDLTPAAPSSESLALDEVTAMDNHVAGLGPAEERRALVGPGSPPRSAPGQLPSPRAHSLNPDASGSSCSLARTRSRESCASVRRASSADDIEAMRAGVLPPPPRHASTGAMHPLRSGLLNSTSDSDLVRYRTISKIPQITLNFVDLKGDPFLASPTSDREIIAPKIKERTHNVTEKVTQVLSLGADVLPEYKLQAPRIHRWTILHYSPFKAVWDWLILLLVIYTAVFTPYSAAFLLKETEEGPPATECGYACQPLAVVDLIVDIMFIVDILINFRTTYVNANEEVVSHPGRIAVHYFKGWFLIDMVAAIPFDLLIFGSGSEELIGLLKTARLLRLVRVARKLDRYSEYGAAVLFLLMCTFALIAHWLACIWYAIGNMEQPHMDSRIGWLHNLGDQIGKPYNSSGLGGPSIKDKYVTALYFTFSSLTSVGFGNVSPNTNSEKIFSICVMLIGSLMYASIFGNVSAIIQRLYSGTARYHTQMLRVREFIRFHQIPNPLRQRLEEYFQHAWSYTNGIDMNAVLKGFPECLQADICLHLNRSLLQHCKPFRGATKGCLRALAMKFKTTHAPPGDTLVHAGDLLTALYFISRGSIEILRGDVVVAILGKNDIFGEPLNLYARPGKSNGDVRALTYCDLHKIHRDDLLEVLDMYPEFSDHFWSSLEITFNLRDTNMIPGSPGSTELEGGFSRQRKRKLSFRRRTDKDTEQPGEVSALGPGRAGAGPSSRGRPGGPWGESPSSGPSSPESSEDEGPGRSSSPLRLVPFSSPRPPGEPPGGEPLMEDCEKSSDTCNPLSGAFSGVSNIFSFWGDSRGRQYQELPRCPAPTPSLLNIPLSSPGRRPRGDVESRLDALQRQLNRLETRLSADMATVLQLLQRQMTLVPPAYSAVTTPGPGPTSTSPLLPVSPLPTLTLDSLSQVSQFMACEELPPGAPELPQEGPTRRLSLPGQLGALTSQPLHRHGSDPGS
Turning to `COc1cccc(NC(=S)N(CCCN2CCCC2)Cc2ccco2)c1`, the “hERG current change (%, negative = inhibition) at 10uM” value is recorded as -46.3%.
For the compound `CCOC(=O)C1(CCc2ccccc2)CCN(Cc2cccc3c2OCO3)CC1`, the “hERG current change (%, negative = inhibition) at 10uM” value is listed as -75%.
With `COc1ccccc1C(CNC(=O)CNC(=O)c1ccc(Cl)c(Cl)c1)N1CCCC1` (stereo not drawn), the “hERG current change (%, negative = inhibition) at 10uM” value is -32.9%.
Turning to `COc1ccc(NC(=O)CN2CCN(c3c(C)cccc3C)CC2)cc1`, the “hERG current change (%, negative = inhibition) at 10uM” value is -24.4%.
Take `COc1ccc(N(CC(=O)Nc2cccc(SC)c2)S(C)(=O)=O)cc1`: the “hERG current change (%, negative = inhibition) at 10uM” value is given as -12.5%.
As to `COc1ccc(N2CCN(C(=O)COC(=O)CCOc3cc(C)ccc3C)CC2)cc1`, the “hERG current change (%, negative = inhibition) at 10uM” value is 0.516%.
For the compound `O=C(CN1C(=O)CSc2ccc(S(=O)(=O)N3CCCCC3)cc21)NCc1ccccc1Cl`, the “hERG current change (%, negative = inhibition) at 10uM” value was -15.1%.
For `O=C(CSc1ncnc2c1oc1ccccc12)Nc1cccc(C(F)(F)F)c1`, the “hERG current change (%, negative = inhibition) at 10uM” value is on record as 11%.
The same measure for `Cc1ccc(-c2[nH]nc3c2C(c2cccnc2)C(C#N)=C(N)O3)cc1` (stereo not drawn): -7.46%; for `CC(C)(C)c1ccc(C(=O)N2CCC3(CC2)NCCc2[nH]cnc23)cc1`: -8.51%; for `O=C(Nc1ccnn1C1CCN(C2CCCCC2)CC1)c1ccccc1`: -25.8%.
The figure for `O=C(NNC(=O)c1cccc(O)c1)Nc1ccc([N+](=O)[O-])cc1` is 16.3%; for `Cc1ccc(-c2nn3nnnc3c3ccccc23)cc1` it is 14.3%.
The same measure for `CCOC(=O)c1c(S(=O)(=O)N2c3ccccc3CC2C)c(C)n(C)c1C` (stereo not drawn): 13.1%; for `N#Cc1ncc(-c2ccc3c(c2)OCCOCCOCCOCCO3)nc1C#N`: -69%.
On to `O=C(CCC(=O)c1ccc(F)cc1)Nc1cccnc1`, for which the “hERG current change (%, negative = inhibition) at 10uM” value is reported as 1.31%.
For `C/C(CC(=O)Nc1ccccc1Cl)=N\NC(=O)C(=O)NCCO`, the “hERG current change (%, negative = inhibition) at 10uM” value is 6.65%.
With `COC1CCN(C(=O)CC2C(=O)NCCN2CC2CCCCC2)CC1` (stereo not drawn), the “hERG current change (%, negative = inhibition) at 10uM” value is given as 13.3%.
For `Cc1cccc(C(=O)Nc2c(C(=O)N3CCN(C)CC3)cnn2-c2ccccc2)c1`, the “hERG current change (%, negative = inhibition) at 10uM” value came to -15.9%.
On to `CN(C)CCNc1nc(-c2ccccc2)c2c(c1C#N)CC(C)(C)OC2`, for which the “hERG current change (%, negative = inhibition) at 10uM” value was found to be -42.4%.
In the case of `Cc1cc(C)c2[nH]c(=O)c(CN(Cc3cccnc3)C(=S)NCCCN(C)C)cc2c1`, the “hERG current change (%, negative = inhibition) at 10uM” value is on record as -35.6%.
Regarding `O=[N+]([O-])c1ccc(S(=O)(=O)N2CCN=C2SCc2cccnc2)cc1`, the “hERG current change (%, negative = inhibition) at 10uM” value is recorded as -68.1%.
As to `Cc1ccc(NC(=O)c2cc(S(=O)(=O)N3CCOCC3)cn2C)cc1Cl`, the “hERG current change (%, negative = inhibition) at 10uM” value was 11.2%.
The figure for `c1ccc2cc(OCCN3CCCC3)ccc2c1` is -33.1%; for `CC(C(=O)NC1C(=O)N2C(C(=O)O)=C(CSc3nnnn3C)CSC12)n1cc(Br)cn1` (stereo not drawn) it is 25.1%.
Regarding `COc1ccc(-c2cc(C(=O)N3CCN(c4ncccn4)CC3)c3ccccc3n2)cc1`, the “hERG current change (%, negative = inhibition) at 10uM” value amounted to -33.4%.
As to `O=C(O)c1nn2c(c1Br)NC(c1ccccc1)CC2C(F)(F)F` (stereo not drawn), the “hERG current change (%, negative = inhibition) at 10uM” value is 12.2%.
In the case of `COc1ccc(/C=C/C(=O)N(c2ccccn2)C2CCCCC2)cc1OC`, the “hERG current change (%, negative = inhibition) at 10uM” value is on record as -6.44%.
Consider `CCC(CC)C(=O)N1N=C(c2ccc(NS(C)(=O)=O)cc2)CC1c1ccccc1` (stereo not drawn), for which the “hERG current change (%, negative = inhibition) at 10uM” value was -41.4%.
The figure for `COc1ccc(-c2cc(C)no2)cc1S(=O)(=O)NCCCN(C)Cc1ccccc1` is -29.9%.
The figure for `CSc1ccc(C(=O)N2CCc3ccc(NC(=O)c4ccccn4)cc3C2)cc1` is -4.13%; for `Cc1cnc(NC(=O)CSc2nnc(Cc3ccccc3)n2C)s1` it is -12.1%.
For `Cc1ccc(C(=O)CCC(=O)Nc2cccc(C)c2)cc1`, the “hERG current change (%, negative = inhibition) at 10uM” value was 15.3%.
The figure for `CCCCOc1ccc(C(=O)NCC(=O)N2CCN(C(=O)c3ccco3)CC2)cc1` is -57.4%; for `O=C(O)Cc1sc(Nc2ccccc2)nc1-c1ccc(Cl)cc1` it is 14.6%; for `CC1CCCN(CCC(=O)Nc2ccc(Br)cc2)C1.Cl` (stereo not drawn) it is -57.6%.
The same measure for `CCc1ccccc1NC(=O)NC(C)c1ccc2c(c1)OCO2` (stereo not drawn): 14%.
Take `CCCC(=O)NC(=S)Nc1cccc(NC(=O)c2ccccc2Cl)c1`: the “hERG current change (%, negative = inhibition) at 10uM” value came to -3.15%.
The same measure for `COc1ccc(N2CCN(C(=O)Cn3c(=O)c4cccn4c4cccnc43)CC2)cc1`: -15.3%.
`COC(=O)[C@@]1(Cc2ccc(F)cc2)[C@H]2c3cc(C(=O)N4CCCC4)n(Cc4ccc(C(F)(F)F)nc4)c3C[C@H]2CN1C(=O)c1ccccc1`: the “hERG current change (%, negative = inhibition) at 10uM” value is on record as -8.27%.
The same measure for `CC(=O)COc1ccc2c(-c3ccccc3)cc(=O)oc2c1`: -1.91%; for `NC(=O)COC(=O)CSc1cccc2cccc(Cl)c12`: 14.8%.
Consider `CCOC(=O)C1CCCN(c2nc3ccccc3nc2C(C#N)C(=O)OCCOC)C1` (stereo not drawn), for which the “hERG current change (%, negative = inhibition) at 10uM” value is given as -66%.
The figure for `COc1ccc(C(=O)N(C)CCCC2CCCC2)cc1OC1CCN(C(C)=O)CC1` is -32.2%; for `O=C(NCc1ccc(Cl)s1)C1CCC(=O)N(CCc2ccccn2)C1` (stereo not drawn) it is -10.1%; for `O=C(c1cccc(F)c1)N1CCC2(CC1)NCCc1[nH]cnc12` it is 6.92%.
The same measure for `O=C(CCN1CCOCC1)Nc1ccc(F)cc1`: -10.5%.
As for `O=C(NNC(=O)c1ccc(Br)s1)NC1CCCCC1`, the “hERG current change (%, negative = inhibition) at 10uM” value is given as 28.1%.
`Cc1ccc(/C=N/Nc2ccc3ccccc3n2)o1`: the “hERG current change (%, negative = inhibition) at 10uM” value is listed as -47.4%.
The same measure for `COc1ccc(/C(C)=N/NC(=O)CNC(=O)c2ccncc2)c(OC)c1`: 3.47%.
Take `COc1ccc(CNC2CC(=O)N(C)C2=O)cc1` (stereo not drawn): the “hERG current change (%, negative = inhibition) at 10uM” value is recorded as 13.6%.
As to `OCC[C@H]1C[C@H](O)[C@@H](O)[C@@]2(OCc3ccccc32)O1`, the “hERG current change (%, negative = inhibition) at 10uM” value turned out to be 8.35%.
As for `O=C(CN1CCN(S(=O)(=O)c2ccccc2[N+](=O)[O-])CC1)Nc1ccc(N2CCOCC2)cc1`, the “hERG current change (%, negative = inhibition) at 10uM” value is recorded as -12.9%.
For `CCOc1cc(/C=N/n2cnnc2)ccc1OS(=O)(=O)c1ccc(C)cc1`, the “hERG current change (%, negative = inhibition) at 10uM” value was -50.5%.
`N#Cc1cnn2c(-c3cccc([N+](=O)[O-])c3)ccnc12`: the “hERG current change (%, negative = inhibition) at 10uM” value is recorded as -52.7%.
For the compound `CCOc1ccc2[nH]c(=O)c(CN(CCCN3CCOCC3)Cc3nnnn3Cc3ccc(OC)cc3)cc2c1`, the “hERG current change (%, negative = inhibition) at 10uM” value is listed as -60.9%.
As to `Cc1ccc(S(=O)(=O)N(C)CC(=O)O/N=C(\N)c2cccc([N+](=O)[O-])c2)cc1`, the “hERG current change (%, negative = inhibition) at 10uM” value is listed as -66.8%.
Consider `CC(=O)NCCC(=O)N(C)CC1CCN(CCc2cccc(C(F)(F)F)c2)CC1`, for which the “hERG current change (%, negative = inhibition) at 10uM” value is 2.52%.
Regarding `CCSc1nc2c(c(=O)n(C)c(=O)n2C)n1Cc1ccc(Cl)cc1`, the “hERG current change (%, negative = inhibition) at 10uM” value is recorded as -17.5%.
The same measure for `CCOC(=O)N1CCN(c2ccc([N+](=O)[O-])cc2)CC1`: -59.4%.
